# Data: PubChem BioAssay (EPA / NIEHS)
# Inconclusive results are not listed. Calls of active or inactive are those of the source. The calls were made as follows: active = hit-call score of the fitted dose curve at least 0.9, where 1 is the maximum; inconclusive = response in the unintended direction; inactive = score below 0.9.
# Assays:
# [1] = biological target: human Peroxisome Proliferator-activated Receptor alpha (PPARa), PPARA (gene 5465) (UniProt Q07869); experiment: ATG_PPARa_TRANS: Attagene TRANS-FACTORIAL HepG2 Assay for human Peroxisome Proliferator-activated Receptor alpha (PPARa) (AID 2283001);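 as to AC50: potency for gain of reporter signal over DMSO so agonist or activator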
# Procedure, shortened: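 HepG2, transient MRTU transfection, 24 h treatment. RT-PCR → FAM labelling → capillary electrophoresis. Fit vs DMSO, positive direction.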
# [2] = biological target: human Peroxisome Proliferator-activated Receptor delta (PPARd), PPARD (gene 5467) (UniProt Q03181); experiment: ATG_PPARd_TRANS: Attagene TRANS-FACTORIAL HepG2 Assay for human Peroxisome Proliferator-activated Receptor delta (PPARd) (AID 2283002)
# Procedure, shortened: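 Fluorescence from capillary electrophoresis of labelled RT-PCR reporter fragments gives the signal; DMSO sets baseline. Cells: HepG2 transiently carrying GAL4-UAS reporter units plus chimeric nuclear receptor-Gal4 proteins, exposed to chemicals for 24 h.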
# [3] = biological target: Peroxisome proliferator-activated receptor gamma (Homo sapiens) (UniProt P37231); experiment: ATG_PPARg_TRANS: Attagene TRANS-FACTORIAL HepG2 Assay for human Peroxisome Proliferator-activated Receptor-gamma (PPARg) (AID 2283007)
# Procedure, shortened: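 Multiplexed reporter transcription units in HepG2, 24 h dosing, reporter transcripts quantified by fluorescent RT-PCR and capillary electrophoresis. Increase over DMSO scored.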
# [4] = biological target: Nuclear receptor subfamily 1 group I member 2 (Homo sapiens) (UniProt O75469); experiment: ATG_PXR_TRANS: Attagene TRANS-FACTORIAL HepG2 Assay for human Pregnane X Receptor (PXR) (AID 2283008)
# Procedure, shortened: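 HepG2 transfected (FuGene 6) with GAL4-UAS reporter units + PXR-Gal4 chimera; dosed 24 h. Total RNA → oligo(dT) RT → PCR → 6-FAM primer extension → HpaI cut → CE. Gain-of-signal vs DMSO.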
# [5] = biological target: Retinoic acid receptor RXR-alpha (Homo sapiens) (UniProt P19793); experiment: ATG_RXRa_TRANS: Attagene TRANS-FACTORIAL HepG2 Assay for human Retinoid X Receptor alpha (RXRa) (AID 2283012)
# Procedure, shortened: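 TRANS format reporting activity of exogenous RXRa-Gal4 chimera in transiently transfected HepG2, 24 h exposure. Reporter transcripts quantified by RT-PCR with capillary electrophoresis, with gain of signal scored relative to DMSO.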
# [6] = biological target: human Retinoid X Receptor beta (RXRb), RXRB (gene 6257) (UniProt P28702); experiment: ATG_RXRb_TRANS: Attagene TRANS-FACTORIAL HepG2 Assay for human Retinoid X Receptor beta (RXRb) (AID 2283013)
# Procedure, shortened: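 Readout is reporter transcript induction after 24 h dosing. It is measured by RT-PCR of total RNA followed by fluorescent capillary electrophoresis. HepG2 liver cells carry transfected multiple reporter units driven by an exogenous RXRb-Gal4 fusion; activity is relative to DMSO.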
# [7] = biological target: human Thyroid Receptor alpha (THRa1), THRA (gene 7067) (UniProt P10827); experiment: ATG_THRa1_TRANS: Attagene TRANS-FACTORIAL HepG2 Assay for human Thyroid Receptor alpha (THRa1) (AID 2283014)
# Procedure, shortened: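 First, HepG2 cells receive multiple GAL4-UAS reporter units and the chimeric receptor. They are then dosed for 24 h, after which RNA is reverse-transcribed, amplified, labelled, HpaI-cut and sized by capillary electrophoresis; gain relative to DMSO is scored.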
# [8] = biological target: human Retinoic Acid Receptor gamma (RARg), RARG (gene 5916) (UniProt P13631); experiment: ATG_RARg_TRANS: Attagene TRANS-FACTORIAL HepG2 Assay for human Retinoic Acid Receptor gamma (RARg) (AID 2283009)
# Procedure, shortened: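 Transactivation of exogenous RARg-Gal4 fusion measured as reporter transcript induction after 24 h in transfected HepG2 cells. RNA reverse-transcribed, amplified, fluorescently labeled and resolved by capillary electrophoresis; increase relative to DMSO.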
# [9] = biological target: human RAR-related Orphan Receptor beta (RORb), RORB (gene 6096) (UniProt Q92753); experiment: ATG_RORb_TRANS: Attagene TRANS-FACTORIAL HepG2 Assay for human RAR-related Orphan Receptor beta (RORb) (AID 2283010)
# Procedure, shortened: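 Read-out is reporter mRNA induction, quantified by RT-PCR with fluorescent capillary electrophoresis, 24 h post-dose in transiently transfected HepG2 expressing exogenous NR-Gal4 chimera. Activity fitted upward versus DMSO.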
# [10] = biological target: Retinoic acid receptor alpha (Homo sapiens) (UniProt P10276); experiment: ATG_RARa_TRANS: Attagene TRANS-FACTORIAL HepG2 Assay for human Retinoic Acid Receptor alpha (RARa) (AID 2283005)
# Procedure, shortened: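 HepG2 transiently transfected with multiplex GAL4-UAS reporter units including a human RARa–GAL4 chimera; 24 h compound exposure. Reporter mRNA quantified by RT-PCR, 6-FAM labeling and capillary electrophoresis; gain of signal versus DMSO.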
# [11] = biological target: human RAR-related Orphan Receptor gamma (RORg), RORC (gene 6097) (UniProt P51449); experiment: ATG_RORg_TRANS: Attagene TRANS-FACTORIAL HepG2 Assay for human RAR-related Orphan Receptor gamma (RORg) (AID 2283011)
# Procedure, shortened: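 Activity is scored as increase in GAL4-UAS reporter mRNA over DMSO, detected by fluorescent RT-PCR and capillary electrophoresis in HepG2 cells transiently expressing a RORg-Gal4 chimera, 24 h after dosing.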
# human Peroxisome Proliferator-activated Receptor alpha (PPARa), PPARA (gene 5465), sequence (Q07869 whole entry, looked up): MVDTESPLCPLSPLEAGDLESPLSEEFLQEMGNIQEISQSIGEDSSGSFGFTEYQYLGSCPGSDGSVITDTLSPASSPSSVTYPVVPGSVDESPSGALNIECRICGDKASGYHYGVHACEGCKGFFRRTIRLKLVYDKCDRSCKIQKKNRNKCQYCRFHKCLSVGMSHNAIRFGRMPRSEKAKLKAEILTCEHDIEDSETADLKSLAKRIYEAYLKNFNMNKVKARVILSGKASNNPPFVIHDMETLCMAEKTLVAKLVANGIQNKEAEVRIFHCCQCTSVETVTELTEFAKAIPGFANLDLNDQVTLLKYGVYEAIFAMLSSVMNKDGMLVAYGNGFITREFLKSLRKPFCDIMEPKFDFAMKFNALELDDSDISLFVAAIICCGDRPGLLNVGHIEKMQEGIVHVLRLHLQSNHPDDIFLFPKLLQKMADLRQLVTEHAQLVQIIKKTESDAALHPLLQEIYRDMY
# human RAR-related Orphan Receptor gamma (RORg), RORC (gene 6097), sequence (P51449 whole entry, looked up, the tested form may be a part): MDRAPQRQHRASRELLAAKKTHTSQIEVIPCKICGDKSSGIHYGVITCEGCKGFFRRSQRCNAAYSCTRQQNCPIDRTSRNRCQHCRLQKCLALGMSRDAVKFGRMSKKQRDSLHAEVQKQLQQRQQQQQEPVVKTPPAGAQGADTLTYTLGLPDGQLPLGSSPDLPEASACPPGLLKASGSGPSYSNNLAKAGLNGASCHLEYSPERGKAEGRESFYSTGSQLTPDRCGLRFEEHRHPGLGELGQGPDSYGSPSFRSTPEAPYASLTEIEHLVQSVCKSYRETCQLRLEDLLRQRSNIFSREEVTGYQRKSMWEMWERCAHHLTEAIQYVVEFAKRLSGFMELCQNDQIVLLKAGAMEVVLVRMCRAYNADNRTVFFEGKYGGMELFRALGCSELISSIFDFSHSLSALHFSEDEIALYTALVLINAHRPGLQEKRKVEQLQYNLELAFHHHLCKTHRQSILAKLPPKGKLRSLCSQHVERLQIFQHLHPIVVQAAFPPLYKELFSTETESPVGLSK
# human Retinoid X Receptor beta (RXRb), RXRB (gene 6257), sequence (P28702 whole entry, looked up, the tested form may be a part): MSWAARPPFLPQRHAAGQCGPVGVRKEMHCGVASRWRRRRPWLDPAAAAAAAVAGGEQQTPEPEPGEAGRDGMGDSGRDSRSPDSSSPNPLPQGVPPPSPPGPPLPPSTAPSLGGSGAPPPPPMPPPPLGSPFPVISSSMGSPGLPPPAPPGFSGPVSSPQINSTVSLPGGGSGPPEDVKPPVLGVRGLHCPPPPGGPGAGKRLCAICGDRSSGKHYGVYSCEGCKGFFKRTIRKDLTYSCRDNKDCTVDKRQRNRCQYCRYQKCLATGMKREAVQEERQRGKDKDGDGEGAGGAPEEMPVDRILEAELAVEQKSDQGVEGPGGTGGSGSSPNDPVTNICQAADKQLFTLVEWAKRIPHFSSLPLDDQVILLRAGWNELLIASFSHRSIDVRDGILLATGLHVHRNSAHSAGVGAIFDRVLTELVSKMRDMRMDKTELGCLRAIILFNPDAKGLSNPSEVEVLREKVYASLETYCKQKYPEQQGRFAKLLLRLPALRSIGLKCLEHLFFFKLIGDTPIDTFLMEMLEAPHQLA
# Retinoic acid receptor alpha (Homo sapiens), sequence (P10276 whole entry, looked up, the tested form may be a part): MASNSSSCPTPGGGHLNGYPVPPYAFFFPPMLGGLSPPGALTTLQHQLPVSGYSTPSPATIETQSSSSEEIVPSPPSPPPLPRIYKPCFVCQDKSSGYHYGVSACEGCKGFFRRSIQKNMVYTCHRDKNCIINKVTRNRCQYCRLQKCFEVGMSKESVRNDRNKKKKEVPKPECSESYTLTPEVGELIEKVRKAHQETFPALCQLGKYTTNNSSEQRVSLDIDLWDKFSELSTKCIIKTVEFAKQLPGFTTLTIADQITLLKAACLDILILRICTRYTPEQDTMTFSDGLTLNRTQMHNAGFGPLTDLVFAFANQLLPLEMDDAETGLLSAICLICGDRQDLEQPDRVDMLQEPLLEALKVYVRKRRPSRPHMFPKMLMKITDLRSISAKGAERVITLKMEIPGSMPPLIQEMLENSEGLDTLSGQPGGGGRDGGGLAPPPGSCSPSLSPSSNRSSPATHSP
# Peroxisome proliferator-activated receptor gamma (Homo sapiens), sequence (P37231 whole entry, looked up): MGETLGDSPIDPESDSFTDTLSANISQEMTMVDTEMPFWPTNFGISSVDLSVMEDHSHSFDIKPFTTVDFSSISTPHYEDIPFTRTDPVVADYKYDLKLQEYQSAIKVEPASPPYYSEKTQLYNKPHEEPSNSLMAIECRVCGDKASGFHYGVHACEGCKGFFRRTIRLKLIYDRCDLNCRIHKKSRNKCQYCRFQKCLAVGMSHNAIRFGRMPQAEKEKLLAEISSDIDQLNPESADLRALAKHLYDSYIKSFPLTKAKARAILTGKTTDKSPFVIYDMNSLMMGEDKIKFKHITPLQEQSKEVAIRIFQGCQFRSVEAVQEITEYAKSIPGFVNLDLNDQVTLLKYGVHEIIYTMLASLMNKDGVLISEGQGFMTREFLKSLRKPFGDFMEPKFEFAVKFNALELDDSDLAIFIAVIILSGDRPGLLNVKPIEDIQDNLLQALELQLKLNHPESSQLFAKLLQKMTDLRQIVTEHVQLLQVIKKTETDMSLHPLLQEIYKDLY
# Nuclear receptor subfamily 1 group I member 2 (Homo sapiens), sequence (O75469 whole entry, looked up, the tested form may be a part): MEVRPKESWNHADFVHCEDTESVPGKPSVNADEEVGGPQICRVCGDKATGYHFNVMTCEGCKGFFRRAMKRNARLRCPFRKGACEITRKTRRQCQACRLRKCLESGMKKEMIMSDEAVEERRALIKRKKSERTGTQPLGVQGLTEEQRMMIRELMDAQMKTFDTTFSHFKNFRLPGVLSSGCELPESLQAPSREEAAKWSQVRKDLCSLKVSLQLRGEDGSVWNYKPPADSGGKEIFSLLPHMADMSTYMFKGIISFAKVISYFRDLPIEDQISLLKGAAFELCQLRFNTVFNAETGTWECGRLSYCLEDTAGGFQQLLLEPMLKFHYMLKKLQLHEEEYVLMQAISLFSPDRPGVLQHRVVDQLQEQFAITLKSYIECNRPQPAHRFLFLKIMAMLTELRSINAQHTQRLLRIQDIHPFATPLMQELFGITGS
# Retinoic acid receptor RXR-alpha (Homo sapiens), sequence (P19793 whole entry, looked up, the tested form may be a part): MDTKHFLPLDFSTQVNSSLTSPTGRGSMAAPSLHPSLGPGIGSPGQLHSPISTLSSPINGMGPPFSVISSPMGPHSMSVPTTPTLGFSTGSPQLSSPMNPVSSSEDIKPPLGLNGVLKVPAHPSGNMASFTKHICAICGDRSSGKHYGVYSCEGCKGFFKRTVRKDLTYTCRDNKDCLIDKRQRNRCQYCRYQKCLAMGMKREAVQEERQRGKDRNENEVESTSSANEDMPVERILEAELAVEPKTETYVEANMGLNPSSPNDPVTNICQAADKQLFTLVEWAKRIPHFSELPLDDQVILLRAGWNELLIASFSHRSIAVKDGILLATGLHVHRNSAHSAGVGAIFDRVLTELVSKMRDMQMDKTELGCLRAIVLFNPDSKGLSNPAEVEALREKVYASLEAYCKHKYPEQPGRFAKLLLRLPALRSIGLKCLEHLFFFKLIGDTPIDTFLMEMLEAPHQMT
# human Thyroid Receptor alpha (THRa1), THRA (gene 7067), sequence (P10827 whole entry, looked up, the tested form may be a part): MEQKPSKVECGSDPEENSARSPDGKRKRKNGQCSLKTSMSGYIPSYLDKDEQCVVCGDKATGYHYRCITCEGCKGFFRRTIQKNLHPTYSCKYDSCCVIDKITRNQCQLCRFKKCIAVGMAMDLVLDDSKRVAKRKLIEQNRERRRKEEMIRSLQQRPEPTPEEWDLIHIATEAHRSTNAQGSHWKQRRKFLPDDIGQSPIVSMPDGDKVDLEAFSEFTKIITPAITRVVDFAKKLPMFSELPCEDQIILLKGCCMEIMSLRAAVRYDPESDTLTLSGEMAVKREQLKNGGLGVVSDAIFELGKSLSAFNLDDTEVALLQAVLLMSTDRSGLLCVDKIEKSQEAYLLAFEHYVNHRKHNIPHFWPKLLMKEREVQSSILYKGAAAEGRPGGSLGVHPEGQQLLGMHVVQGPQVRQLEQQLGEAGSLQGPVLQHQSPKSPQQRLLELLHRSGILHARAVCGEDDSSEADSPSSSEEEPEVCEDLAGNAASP
# human Retinoic Acid Receptor gamma (RARg), RARG (gene 5916), sequence (P13631 whole entry, looked up, the tested form may be a part): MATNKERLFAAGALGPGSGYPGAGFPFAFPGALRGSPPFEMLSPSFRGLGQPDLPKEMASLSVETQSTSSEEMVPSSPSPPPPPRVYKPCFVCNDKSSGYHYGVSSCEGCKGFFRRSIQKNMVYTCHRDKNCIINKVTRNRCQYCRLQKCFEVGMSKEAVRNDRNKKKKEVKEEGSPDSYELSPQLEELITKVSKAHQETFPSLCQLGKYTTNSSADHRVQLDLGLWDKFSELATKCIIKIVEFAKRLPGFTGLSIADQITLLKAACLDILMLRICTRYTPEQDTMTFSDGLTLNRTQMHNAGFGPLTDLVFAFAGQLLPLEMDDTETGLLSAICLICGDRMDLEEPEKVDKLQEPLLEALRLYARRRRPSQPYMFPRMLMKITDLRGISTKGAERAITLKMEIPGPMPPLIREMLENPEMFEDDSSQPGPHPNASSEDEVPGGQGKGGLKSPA
# human RAR-related Orphan Receptor beta (RORb), RORB (gene 6096), sequence (Q92753 whole entry, looked up, the tested form may be a part): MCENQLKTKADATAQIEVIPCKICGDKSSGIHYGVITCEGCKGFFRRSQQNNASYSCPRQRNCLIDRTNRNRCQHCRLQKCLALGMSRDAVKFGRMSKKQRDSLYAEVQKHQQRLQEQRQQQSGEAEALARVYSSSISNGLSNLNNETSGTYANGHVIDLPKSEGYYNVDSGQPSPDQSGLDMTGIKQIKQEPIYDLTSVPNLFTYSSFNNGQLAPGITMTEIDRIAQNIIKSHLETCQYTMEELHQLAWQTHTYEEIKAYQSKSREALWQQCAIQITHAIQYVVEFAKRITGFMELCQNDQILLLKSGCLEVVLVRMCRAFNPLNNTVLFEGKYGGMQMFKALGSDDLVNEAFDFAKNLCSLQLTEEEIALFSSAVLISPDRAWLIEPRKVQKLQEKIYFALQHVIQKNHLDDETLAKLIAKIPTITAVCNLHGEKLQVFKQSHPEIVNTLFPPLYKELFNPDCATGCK
smiles,measurement,setting,value
Oc1ccc(Cl)cc1Cc1cc(Cl)ccc1O,AC50,[1],6.86 µM (active)
same,outcome,[2],inactive
same,AC50,[3],4.51 µM (active)
same,AC50,[4],2.94 µM (active)
same,outcome,[5],inactive
same,AC50,[6],6.46 µM (active)
same,outcome,[7],inactive
CCc1c(C(=O)O)c(=O)cnn1-c1ccc(Cl)cc1,outcome,[1],inactive
same,outcome,[2],inactive
same,outcome,[3],inactive
same,outcome,[4],inactive
same,outcome,[6],inactive
O=C(O)c1ccccc1Nc1cccc(C(F)(F)F)c1,AC50,[1],13.9 µM (active)
same,AC50,[2],40.1 µM (active)
same,AC50,[3],6.64 µM (active)
same,outcome,[4],inactive
same,outcome,[8],inactive
same,outcome,[5],inactive
same,outcome,[7],inactive
O=C(O)CC(C(=O)O)C(CC(=O)O)C(=O)O (configuration not stated),outcome,[1],inactive
same,outcome,[2],inactive
same,outcome,[3],inactive
same,outcome,[4],inactive
CC(CC=O)CCCC(C)(C)O (configuration not stated),outcome,[1],inactive
same,outcome,[2],inactive
same,outcome,[3],inactive
same,outcome,[4],inactive
same,outcome,[9],inactive
same,outcome,[5],inactive
same,outcome,[6],inactive
same,outcome,[7],inactive
CCCCCCCCCCCSCC(=O)O,AC50,[1],2.85 µM (active)
same,AC50,[2],7.11 µM (active)
same,outcome,[10],inactive
same,AC50,[3],9.6 µM (active)
same,outcome,[4],inactive
same,outcome,[5],inactive
same,AC50,[6],11.5 µM (active)
same,outcome,[7],inactive
CCCCCCCC/C=C\CCCCCCCC(=O)O,AC50,[1],21.8 µM (active)
same,AC50,[2],100 µM (active)
same,AC50,[3],18.8 µM (active)
same,outcome,[4],inactive
same,outcome,[5],inactive
same,AC50,[6],68 µM (active)
same,outcome,[7],inactive
C=CC(=O)OCCOC1C2CCC1C1CC=CC12 (configuration not stated),outcome,[1],inactive
same,outcome,[2],inactive
same,outcome,[3],inactive
O=C(C=Cc1ccccc1)OCc1ccccc1,outcome,[1],inactive
same,outcome,[2],inactive
same,AC50,[3],0.162 µM (active)
same,outcome,[4],inactive
same,outcome,[9],inactive
same,outcome,[11],inactive
CCN(CCC#N)c1ccc(N=Nc2c(Cl)cc([N+](=O)[O-])cc2Cl)cc1,outcome,[1],inactive
same,outcome,[2],inactive
same,AC50,[3],16.3 µM (active)
same,AC50,[4],1.05 µM (active)
same,outcome,[5],inactive
same,outcome,[7],inactive
O=c1cc(-c2ccccc2)oc2ccccc12,outcome,[1],inactive
same,outcome,[2],inactive
same,outcome,[10],inactive
same,AC50,[3],1.1 µM (active)
same,outcome,[8],inactive
same,outcome,[5],inactive
same,outcome,[6],inactive
same,outcome,[7],inactive
COC(=O)c1c(C)cc(O)c(C)c1O,outcome,[1],inactive
same,outcome,[2],inactive
same,outcome,[3],inactive
same,outcome,[4],inactive
same,outcome,[8],inactive
same,outcome,[5],inactive
same,outcome,[6],inactive
same,outcome,[7],inactive
CCCCCC/C=C/C=O,AC50,[1],66.3 µM (active)
same,outcome,[2],inactive
same,AC50,[3],20.8 µM (active)
same,outcome,[4],inactive
same,outcome,[9],inactive
same,outcome,[6],inactive
N#CCc1ccc(Cl)cc1Cl,outcome,[1],inactive
same,outcome,[2],inactive
same,outcome,[3],inactive
same,outcome,[4],inactive
same,outcome,[5],inactive
COc1cc(C)ccc1C(C)C,outcome,[1],inactive
same,outcome,[2],inactive
same,outcome,[10],inactive
same,outcome,[4],inactive
same,outcome,[8],inactive
same,AC50,[6],100 µM (active)
same,outcome,[7],inactive
c1ccc(CNCc2ccccc2)cc1,outcome,[1],inactive
same,outcome,[2],inactive
same,outcome,[3],inactive
same,outcome,[4],inactive
same,outcome,[11],inactive
[Cl][In]([Cl])[Cl],outcome,[1],inactive
same,outcome,[2],inactive
same,outcome,[10],inactive
same,outcome,[8],inactive
same,outcome,[9],inactive
same,outcome,[11],inactive
same,outcome,[7],inactive
CCCOC(=O)CCCCC(=O)OCCC,outcome,[1],inactive
same,outcome,[2],inactive
same,outcome,[3],inactive
same,outcome,[4],inactive
same,outcome,[11],inactive
same,outcome,[5],inactive
CC/C=C\C/C=C\C/C=C\CCCCCCCC(=O)O,AC50,[1],42.3 µM (active)
same,outcome,[2],inactive
same,AC50,[3],14.6 µM (active)
same,outcome,[11],inactive
same,outcome,[5],inactive
CCOC(=O)[C@H](C)O,outcome,[1],inactive
same,outcome,[2],inactive
same,outcome,[10],inactive
same,outcome,[4],inactive
same,outcome,[8],inactive
same,outcome,[11],inactive
same,outcome,[5],inactive
same,outcome,[6],inactive
CC=CC(F)(F)C(F)(F)C(F)(F)F,outcome,[1],inactive
same,outcome,[2],inactive
same,outcome,[3],inactive
same,outcome,[4],inactive
same,outcome,[5],inactive
same,outcome,[6],inactive
same,outcome,[7],inactive
CC(C)=CCCC(C)C=O (configuration not stated),outcome,[1],inactive
same,outcome,[2],inactive
same,outcome,[3],inactive
same,AC50,[4],7.95 µM (active)
same,outcome,[6],inactive
same,outcome,[7],inactive
Cc1ccc(N)c([N+](=O)[O-])c1,outcome,[1],inactive
same,outcome,[2],inactive
same,outcome,[3],inactive
same,outcome,[4],inactive
same,outcome,[11],inactive
same,outcome,[5],inactive
same,outcome,[6],inactive
CN(C)c1ccc(C(=N)c2ccc(N(C)C)cc2)cc1,outcome,[1],inactive
same,outcome,[2],inactive
same,AC50,[3],26.6 µM (active)
same,outcome,[4],inactive
same,outcome,[8],inactive
same,outcome,[11],inactive
same,outcome,[5],inactive
same,outcome,[6],inactive
same,outcome,[7],inactive
FC(F)=C(F)OC(F)(F)C(F)(F)C(F)(F)F,outcome,[1],inactive
same,outcome,[2],inactive
same,outcome,[3],inactive
same,outcome,[4],inactive
same,outcome,[6],inactive
C1=Cc2ccccc2C1,outcome,[1],inactive
same,outcome,[2],inactive
same,AC50,[3],67.4 µM (active)
same,outcome,[8],inactive
same,outcome,[9],inactive
same,outcome,[11],inactive
same,outcome,[7],inactive
CCCCCC/C=C\CCCCCCCC(=O)O,outcome,[1],inactive
same,outcome,[2],inactive
same,outcome,[10],inactive
same,outcome,[3],inactive
same,outcome,[9],inactive
same,outcome,[5],inactive
same,AC50,[6],77 µM (active)
CC(C)CCCC(C)CC=O (configuration not stated),AC50,[1],45.8 µM (active)
same,outcome,[2],inactive
same,outcome,[3],inactive
same,outcome,[4],inactive
same,outcome,[9],inactive
same,outcome,[11],inactive
same,outcome,[6],inactive
same,outcome,[7],inactive
CCCCCCCCCCC=CC#N,AC50,[1],38 µM (active)
same,outcome,[2],inactive
same,AC50,[3],28.2 µM (active)
same,AC50,[4],29.9 µM (active)
same,outcome,[9],inactive
same,outcome,[5],inactive
same,outcome,[7],inactive
COC(=O)/C=C/C(C)=C\C=C\C(C)=C\C=C\C=C(C)\C=C\C=C(C)\C=C\C(=O)O,outcome,[1],inactive
same,outcome,[2],inactive
same,AC50,[3],27.9 µM (active)
same,outcome,[4],inactive
same,outcome,[9],inactive
same,outcome,[5],inactive
CC(C)CCCCCOC(=O)CCS,AC50,[1],9.41 µM (active)
same,outcome,[2],inactive
same,outcome,[3],inactive
same,AC50,[4],27.1 µM (active)
same,outcome,[9],inactive
same,outcome,[5],inactive
same,outcome,[6],inactive
CCC(C)OC(=O)c1ccc(O)cc1 (configuration not stated),outcome,[1],inactive
same,outcome,[2],inactive
same,AC50,[3],62.1 µM (active)
same,AC50,[4],14.8 µM (active)
same,outcome,[8],inactive
same,outcome,[5],inactive
same,AC50,[6],70.8 µM (active)
same,outcome,[7],inactive
CC(=O)c1ccc2c(c1)CCCC2,outcome,[1],inactive
same,outcome,[2],inactive
same,outcome,[3],inactive
same,outcome,[4],inactive
same,outcome,[5],inactive
same,AC50,[6],42.9 µM (active)
same,outcome,[7],inactive
